Our source for the inhibition values is ChEMBL document CHEMBL1961873, “Compounds: GSK PKIS; Assays: Nanosyn kinase panel” (2012).

Assay [1] deals with Sphingosine kinase 1 (Homo sapiens) (UniProt Q9NYA1). The following applies: at 1 µM.
Assay [2] addresses T1, Sphingosine kinase 2 (Homo sapiens) (UniProt Q9NRA0).
T1 sequence (whole entry): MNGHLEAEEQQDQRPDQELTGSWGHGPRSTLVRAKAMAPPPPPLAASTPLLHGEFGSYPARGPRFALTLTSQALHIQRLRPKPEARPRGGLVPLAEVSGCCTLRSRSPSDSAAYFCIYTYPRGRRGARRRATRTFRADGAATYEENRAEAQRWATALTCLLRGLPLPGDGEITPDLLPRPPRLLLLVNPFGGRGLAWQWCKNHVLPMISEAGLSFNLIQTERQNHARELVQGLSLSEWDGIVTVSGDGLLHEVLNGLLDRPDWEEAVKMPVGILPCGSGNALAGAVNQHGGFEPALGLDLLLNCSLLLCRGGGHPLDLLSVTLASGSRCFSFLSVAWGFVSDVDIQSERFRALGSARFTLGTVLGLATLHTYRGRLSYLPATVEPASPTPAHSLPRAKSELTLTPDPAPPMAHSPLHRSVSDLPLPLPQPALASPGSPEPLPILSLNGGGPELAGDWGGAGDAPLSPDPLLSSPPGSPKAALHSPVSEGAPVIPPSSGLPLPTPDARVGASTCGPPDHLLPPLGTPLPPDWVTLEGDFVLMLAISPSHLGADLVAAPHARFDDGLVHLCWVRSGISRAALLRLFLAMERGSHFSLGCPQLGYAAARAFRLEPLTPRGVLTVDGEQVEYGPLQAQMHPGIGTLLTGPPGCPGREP
The following applies: at 0.1 µM.

Assay [3] addresses T1, Sphingosine kinase 2 (Homo sapiens). The settings on record: at 1 µM.
For assay [4], the target named is Casein kinase II subunit alpha (Homo sapiens) (UniProt P68400). The settings on record: at 0.1 µM.
Sequence of Casein kinase II subunit alpha (Homo sapiens) (P68400 whole entry, looked up): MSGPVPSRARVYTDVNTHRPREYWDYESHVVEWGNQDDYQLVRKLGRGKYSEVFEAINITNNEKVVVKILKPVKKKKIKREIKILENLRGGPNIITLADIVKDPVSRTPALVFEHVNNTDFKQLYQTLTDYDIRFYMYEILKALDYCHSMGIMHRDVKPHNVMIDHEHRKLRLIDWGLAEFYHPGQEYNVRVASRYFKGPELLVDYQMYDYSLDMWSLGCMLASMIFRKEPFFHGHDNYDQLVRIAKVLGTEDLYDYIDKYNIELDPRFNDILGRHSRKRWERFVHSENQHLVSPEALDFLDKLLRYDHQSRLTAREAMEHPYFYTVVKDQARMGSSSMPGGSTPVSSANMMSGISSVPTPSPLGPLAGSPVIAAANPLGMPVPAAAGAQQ
Assay [5] shares this target. The following applies: at 1 µM.
Assay [6] deals with T2, Inhibitor of nuclear factor kappa-B kinase subunit alpha (Homo sapiens) (UniProt O15111).
T2 sequence (whole entry): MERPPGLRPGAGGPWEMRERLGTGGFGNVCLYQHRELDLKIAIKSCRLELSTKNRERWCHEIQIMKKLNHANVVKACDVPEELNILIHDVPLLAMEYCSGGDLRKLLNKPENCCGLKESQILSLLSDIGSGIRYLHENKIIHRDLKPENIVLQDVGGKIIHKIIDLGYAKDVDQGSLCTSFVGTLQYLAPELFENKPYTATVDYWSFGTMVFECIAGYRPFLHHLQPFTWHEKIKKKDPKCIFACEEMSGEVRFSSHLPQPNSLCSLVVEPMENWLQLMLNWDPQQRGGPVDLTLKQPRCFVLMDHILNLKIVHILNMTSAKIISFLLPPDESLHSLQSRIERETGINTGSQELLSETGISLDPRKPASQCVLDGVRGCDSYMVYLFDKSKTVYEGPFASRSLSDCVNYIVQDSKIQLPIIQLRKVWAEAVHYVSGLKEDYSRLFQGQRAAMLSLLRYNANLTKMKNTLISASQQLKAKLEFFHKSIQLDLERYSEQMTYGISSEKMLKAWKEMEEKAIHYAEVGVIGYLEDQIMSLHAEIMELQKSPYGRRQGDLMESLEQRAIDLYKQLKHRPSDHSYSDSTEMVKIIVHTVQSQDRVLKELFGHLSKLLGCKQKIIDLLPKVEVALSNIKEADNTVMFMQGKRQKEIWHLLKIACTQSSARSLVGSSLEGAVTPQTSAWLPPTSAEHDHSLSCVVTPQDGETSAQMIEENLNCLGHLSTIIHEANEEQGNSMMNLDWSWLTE
The settings on record: at 0.1 µM.

Assay [7] has as its target T2, Inhibitor of nuclear factor kappa-B kinase subunit alpha (Homo sapiens). The settings on record: at 1 µM.
Assay [8] has as its target T3, Inhibitor of nuclear factor kappa-B kinase subunit beta (Homo sapiens) (UniProt O14920).
T3 sequence (whole entry): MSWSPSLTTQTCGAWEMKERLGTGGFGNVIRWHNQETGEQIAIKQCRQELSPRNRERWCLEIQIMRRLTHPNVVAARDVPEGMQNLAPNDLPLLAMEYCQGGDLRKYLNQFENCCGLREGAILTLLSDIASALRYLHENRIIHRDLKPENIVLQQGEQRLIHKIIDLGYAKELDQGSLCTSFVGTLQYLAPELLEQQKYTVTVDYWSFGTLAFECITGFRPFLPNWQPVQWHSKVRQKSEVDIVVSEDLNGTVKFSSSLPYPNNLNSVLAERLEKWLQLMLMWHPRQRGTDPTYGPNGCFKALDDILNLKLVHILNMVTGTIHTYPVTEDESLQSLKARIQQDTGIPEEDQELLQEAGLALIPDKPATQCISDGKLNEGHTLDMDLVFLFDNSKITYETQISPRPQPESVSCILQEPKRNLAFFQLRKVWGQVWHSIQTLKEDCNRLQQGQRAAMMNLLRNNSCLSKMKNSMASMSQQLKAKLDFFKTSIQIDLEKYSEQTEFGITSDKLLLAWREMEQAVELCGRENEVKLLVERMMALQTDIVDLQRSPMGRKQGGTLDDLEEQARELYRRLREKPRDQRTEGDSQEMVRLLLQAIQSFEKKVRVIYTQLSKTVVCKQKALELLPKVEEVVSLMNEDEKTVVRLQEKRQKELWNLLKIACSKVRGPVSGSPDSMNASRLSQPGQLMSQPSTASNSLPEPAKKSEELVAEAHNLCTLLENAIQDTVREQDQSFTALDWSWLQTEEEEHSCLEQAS
The following applies: at 0.1 µM.

For assay [9], the target named is T3, Inhibitor of nuclear factor kappa-B kinase subunit beta (Homo sapiens). The settings on record: at 1 µM.
Assay [10] concerns the target T4, Inhibitor of nuclear factor kappa-B kinase subunit epsilon (Homo sapiens) (UniProt Q14164).
T4 sequence (whole entry): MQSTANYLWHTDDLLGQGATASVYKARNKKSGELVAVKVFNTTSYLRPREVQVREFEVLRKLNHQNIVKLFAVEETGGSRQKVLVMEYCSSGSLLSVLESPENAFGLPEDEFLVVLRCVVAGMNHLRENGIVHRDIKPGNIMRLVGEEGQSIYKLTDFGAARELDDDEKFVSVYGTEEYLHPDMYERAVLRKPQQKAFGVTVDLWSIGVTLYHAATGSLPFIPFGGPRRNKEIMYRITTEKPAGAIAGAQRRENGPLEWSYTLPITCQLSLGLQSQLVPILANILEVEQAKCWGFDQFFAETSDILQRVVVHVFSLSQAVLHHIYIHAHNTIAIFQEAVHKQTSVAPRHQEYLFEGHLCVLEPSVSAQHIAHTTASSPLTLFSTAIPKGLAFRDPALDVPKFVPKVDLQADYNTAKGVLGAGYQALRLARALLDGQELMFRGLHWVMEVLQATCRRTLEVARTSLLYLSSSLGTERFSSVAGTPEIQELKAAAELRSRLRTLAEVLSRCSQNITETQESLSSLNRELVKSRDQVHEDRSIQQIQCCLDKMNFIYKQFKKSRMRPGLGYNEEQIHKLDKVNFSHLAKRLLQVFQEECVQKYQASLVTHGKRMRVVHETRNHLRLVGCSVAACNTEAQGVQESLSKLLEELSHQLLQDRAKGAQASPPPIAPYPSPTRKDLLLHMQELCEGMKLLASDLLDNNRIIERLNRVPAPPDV
The settings on record: at 0.1 µM.

The target in assay [11] is T4, Inhibitor of nuclear factor kappa-B kinase subunit epsilon (Homo sapiens). The settings on record: at 1 µM.
The target of assay [12] is T5, Serine/threonine-protein kinase Nek1 (Homo sapiens) (UniProt Q96PY6).
T5 sequence (whole entry): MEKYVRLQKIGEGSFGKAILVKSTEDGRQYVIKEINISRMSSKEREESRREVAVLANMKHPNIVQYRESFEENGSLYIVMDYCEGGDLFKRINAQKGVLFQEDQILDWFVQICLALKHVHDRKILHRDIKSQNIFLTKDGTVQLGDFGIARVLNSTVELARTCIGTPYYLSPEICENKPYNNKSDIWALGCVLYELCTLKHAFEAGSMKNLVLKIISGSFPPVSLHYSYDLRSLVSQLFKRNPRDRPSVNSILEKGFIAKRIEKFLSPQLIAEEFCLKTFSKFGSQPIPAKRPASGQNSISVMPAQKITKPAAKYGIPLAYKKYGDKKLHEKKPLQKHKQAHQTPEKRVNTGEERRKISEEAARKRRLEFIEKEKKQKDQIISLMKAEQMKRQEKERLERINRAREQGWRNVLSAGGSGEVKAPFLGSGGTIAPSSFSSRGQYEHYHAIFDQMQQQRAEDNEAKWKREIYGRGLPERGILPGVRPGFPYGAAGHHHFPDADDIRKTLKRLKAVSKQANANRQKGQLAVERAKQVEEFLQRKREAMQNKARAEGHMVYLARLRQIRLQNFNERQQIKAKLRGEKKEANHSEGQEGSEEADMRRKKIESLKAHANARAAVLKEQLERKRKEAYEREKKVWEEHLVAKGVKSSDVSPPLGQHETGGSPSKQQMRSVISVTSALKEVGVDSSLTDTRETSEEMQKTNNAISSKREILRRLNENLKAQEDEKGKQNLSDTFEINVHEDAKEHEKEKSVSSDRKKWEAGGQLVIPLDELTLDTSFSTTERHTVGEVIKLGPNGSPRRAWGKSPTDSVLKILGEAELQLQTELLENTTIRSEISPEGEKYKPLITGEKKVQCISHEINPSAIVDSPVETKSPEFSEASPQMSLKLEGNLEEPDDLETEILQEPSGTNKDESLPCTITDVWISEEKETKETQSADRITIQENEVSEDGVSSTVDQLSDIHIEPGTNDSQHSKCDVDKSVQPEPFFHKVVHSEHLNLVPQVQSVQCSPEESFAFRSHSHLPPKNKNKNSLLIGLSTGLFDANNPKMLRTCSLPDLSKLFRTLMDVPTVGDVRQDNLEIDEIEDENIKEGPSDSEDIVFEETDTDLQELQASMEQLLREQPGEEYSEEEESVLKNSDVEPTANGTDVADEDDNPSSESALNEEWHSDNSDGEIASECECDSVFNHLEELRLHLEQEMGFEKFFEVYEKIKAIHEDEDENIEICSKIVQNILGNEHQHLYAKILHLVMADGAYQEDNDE
The following applies: at 0.1 µM.

Assay [13] has as its target T5, Serine/threonine-protein kinase Nek1 (Homo sapiens). The settings on record: at 1 µM.
Assay [14] concerns the target T6, Serine/threonine-protein kinase Nek2 (Homo sapiens) (UniProt P51955).
T6 sequence (whole entry): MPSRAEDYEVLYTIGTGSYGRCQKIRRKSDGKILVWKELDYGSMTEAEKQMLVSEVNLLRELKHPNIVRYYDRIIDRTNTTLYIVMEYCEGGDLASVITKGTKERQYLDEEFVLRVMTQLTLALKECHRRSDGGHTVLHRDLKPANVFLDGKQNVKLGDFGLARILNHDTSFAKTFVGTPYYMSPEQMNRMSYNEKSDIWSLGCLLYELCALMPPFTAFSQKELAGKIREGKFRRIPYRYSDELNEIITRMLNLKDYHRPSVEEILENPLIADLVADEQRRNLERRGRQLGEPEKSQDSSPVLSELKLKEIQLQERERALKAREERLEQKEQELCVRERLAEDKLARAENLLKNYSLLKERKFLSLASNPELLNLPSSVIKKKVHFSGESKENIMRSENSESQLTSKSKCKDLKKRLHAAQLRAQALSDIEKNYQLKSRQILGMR
The settings on record: at 0.1 µM.

Assay [15] concerns the target T6, Serine/threonine-protein kinase Nek2 (Homo sapiens). The following applies: at 1 µM.
For assay [16], the target named is Serine/threonine-protein kinase Nek6 (Homo sapiens) (UniProt Q9HC98). The settings on record: at 0.1 µM.
Sequence of Serine/threonine-protein kinase Nek6 (Homo sapiens) (Q9HC98 whole entry): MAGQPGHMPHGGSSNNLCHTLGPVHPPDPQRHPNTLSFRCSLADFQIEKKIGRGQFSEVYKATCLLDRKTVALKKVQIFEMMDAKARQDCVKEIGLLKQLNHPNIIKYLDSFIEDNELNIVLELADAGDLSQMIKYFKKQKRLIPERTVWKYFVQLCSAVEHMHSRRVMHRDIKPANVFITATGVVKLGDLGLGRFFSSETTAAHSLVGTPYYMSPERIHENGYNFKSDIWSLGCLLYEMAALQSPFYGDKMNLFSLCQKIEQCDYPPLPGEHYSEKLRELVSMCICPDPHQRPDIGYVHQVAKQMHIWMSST
For assay [17] the target is unchanged. The following applies: at 1 µM.
For assay [18], the target named is Serine/threonine-protein kinase Nek7 (Homo sapiens) (UniProt Q8TDX7). The following applies: at 0.1 µM.
Sequence of Serine/threonine-protein kinase Nek7 (Homo sapiens) (Q8TDX7 whole entry, looked up): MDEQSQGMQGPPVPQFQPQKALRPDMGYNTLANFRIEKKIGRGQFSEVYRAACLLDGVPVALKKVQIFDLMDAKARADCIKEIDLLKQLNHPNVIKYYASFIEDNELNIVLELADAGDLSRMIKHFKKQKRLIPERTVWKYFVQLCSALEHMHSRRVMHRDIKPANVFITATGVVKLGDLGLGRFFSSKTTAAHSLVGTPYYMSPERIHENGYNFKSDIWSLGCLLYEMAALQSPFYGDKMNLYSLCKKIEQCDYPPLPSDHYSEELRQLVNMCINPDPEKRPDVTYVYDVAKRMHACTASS
For assay [19] the target is unchanged. The following applies: at 1 µM.
The target of assay [20] is T7, Serine/threonine-protein kinase Nek9 (Homo sapiens) (UniProt Q8TD19).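 Also: reported value is the mean percent inhibition of NEK9.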
T7 sequence (whole entry): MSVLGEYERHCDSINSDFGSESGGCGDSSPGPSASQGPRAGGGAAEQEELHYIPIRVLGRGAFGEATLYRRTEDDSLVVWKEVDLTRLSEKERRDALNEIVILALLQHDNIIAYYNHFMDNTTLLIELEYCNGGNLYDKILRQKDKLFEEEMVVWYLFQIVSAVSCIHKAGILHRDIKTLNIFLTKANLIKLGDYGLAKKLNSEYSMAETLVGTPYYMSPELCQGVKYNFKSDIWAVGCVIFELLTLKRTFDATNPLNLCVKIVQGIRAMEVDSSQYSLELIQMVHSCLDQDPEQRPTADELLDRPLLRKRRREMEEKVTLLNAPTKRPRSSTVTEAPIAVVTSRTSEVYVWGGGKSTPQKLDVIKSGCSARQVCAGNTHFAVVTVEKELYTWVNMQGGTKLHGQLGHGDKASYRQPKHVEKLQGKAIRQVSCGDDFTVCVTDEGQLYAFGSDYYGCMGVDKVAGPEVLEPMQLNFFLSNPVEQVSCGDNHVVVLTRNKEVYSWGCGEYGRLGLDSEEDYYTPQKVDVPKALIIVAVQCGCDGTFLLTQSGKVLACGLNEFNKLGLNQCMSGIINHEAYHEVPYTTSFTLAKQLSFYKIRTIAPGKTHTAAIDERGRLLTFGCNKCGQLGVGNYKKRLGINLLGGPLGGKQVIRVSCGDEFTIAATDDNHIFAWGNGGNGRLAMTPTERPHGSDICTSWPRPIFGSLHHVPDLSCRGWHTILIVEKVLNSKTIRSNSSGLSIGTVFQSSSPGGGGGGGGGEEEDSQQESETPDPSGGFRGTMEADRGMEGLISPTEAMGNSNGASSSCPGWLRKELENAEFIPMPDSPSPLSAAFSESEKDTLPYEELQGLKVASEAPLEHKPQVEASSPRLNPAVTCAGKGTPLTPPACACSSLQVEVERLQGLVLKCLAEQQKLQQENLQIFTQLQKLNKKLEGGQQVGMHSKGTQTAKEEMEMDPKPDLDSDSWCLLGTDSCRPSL
The settings on record: at 0.1 µM.

Sequence of Sphingosine kinase 1 (Homo sapiens) (Q9NYA1 whole entry): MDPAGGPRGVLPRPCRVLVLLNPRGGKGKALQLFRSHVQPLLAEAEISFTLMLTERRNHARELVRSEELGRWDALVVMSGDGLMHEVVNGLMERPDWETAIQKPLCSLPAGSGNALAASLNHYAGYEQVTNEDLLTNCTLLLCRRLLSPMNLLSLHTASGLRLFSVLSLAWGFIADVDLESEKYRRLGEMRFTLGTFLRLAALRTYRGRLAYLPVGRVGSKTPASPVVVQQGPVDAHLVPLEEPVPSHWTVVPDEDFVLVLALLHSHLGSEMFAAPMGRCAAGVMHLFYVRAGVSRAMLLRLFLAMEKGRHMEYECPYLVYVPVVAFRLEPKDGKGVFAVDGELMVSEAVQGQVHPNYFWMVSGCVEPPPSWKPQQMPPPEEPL

On to `CN1CCN(CCCNc2nc3ccc(Oc4ccc(NC(=O)Nc5cc(C(F)(F)F)ccc5F)cc4)cc3[nH]2)CC1`, for which the inhibition (usually the drop in the measured response relative to a control, in per cent) was -1.27% in [1]; -0.2% in assay [2]; -0.28% in assay [3]; -2.06% in assay [4]; -5.31% in assay [5]; 3.44% in assay [6]. The inhibition in [7] is -6.02%; in assay [8] it was 0.21%; in assay [9], -0.85%; in [10], -0.49%; in assay [11] it was -0.63%; in assay [12] it was 1.41%. The inhibition is 0.88% in [13]; 0.71% in [14]; 0.01% in [15]; 3.67% in assay [16]; -2.03% in assay [17]; 3.61% in [18]. Besides, the inhibition in assay [19] is 0.94%; in assay [20], 2.54%.
